Measured values reported in PubChem BioAssay AID2568 (National Center for Advancing Translational Sciences (NCATS), 2010).
Records with an inconclusive call do not appear. Values without a mark were called inactive. Calls of active or inactive are those of the source. Calls follow the shape of the full dose curve.

Target: Neuropeptide S receptor (Homo sapiens) (UniProt Q6W5P4)
Assay: Confirmation Concentration-Response Assay for Antagonists of the Neuropeptide S Receptor: cAMP Signal Transduction, SAR for Probe
Conditions: CHO-NPSR cells, cAMP TR-FRET, antagonist mode; series mostly up to 47.8 µM; activity change, negative = inhibition: at the top concentration
Description: NIH Chemical Genomics Center [NCGC] NIH Molecular Libraries Probe Production centers Network [MLPCN] MLPCN Grant: X01-DA026210-01 Assay Submitter (PI): Heilig, Markus Alexander NCGC Assay Overview: Neuropeptide S receptor (NPSR), previously known as GPR154, is a recently de-orphanized G protein coupled receptor. Its endogenous ligand is the 20 amino acids peptide Neuropeptide S (NPS). […] NPS and its receptor are found in various tissues. Specifically they are highly expressed in brain areas that have been implicated in modulation of arousal, stress and anxiety. Central administration of NPS in mice produces an unusual profile of activity by inducing wakefulness and arousal, while at the same time suppressing anxiety. Therefore, NPSR may represent a novel drug target for the treatment of sleep and anxiety disorders. To identify NPSR antagonists, we developed a cell-based cAMP assay. NPS can stimulate the production of cAMP in Chinese hamster ovary cells stably expressing NPS receptor. This change in intracellular cAMP level can be detected by a homogeneous LANCE cAMP assay based on the TR-FRET (time resolved fluorescence resonance energy transfer) between a europium-labeled cAMP tracer complex and a cAMP-specific antibody labeled with Alexa Fluor 647. The europium-labeled cAMP tracer complex is formed by the tight interaction between Biotin-cAMP (b-cAMP) and streptavidin labeled with Europium-W8044 chelate (Eu-SA). Light pulse at 320 nm excites the europium of the cAMP tracer and the energy emitted is transferred to the Alexa molecule bound to the cAMP antibody, generating a TR-FRET signal at 665 nm. Residual energy from the europium will produce a light at 620 nm. The native unlabeled cAMP from cell lysates competes with the europium-cAMP tracer for antibody binding and reversely reduces the emission signal of Alexa by interrupting FRET between the two labeled molecules. Both emission signals from the FRET donor (620 nm) and the acceptor (665 nm) can be detected by a plate reader in the TRF mode. Expression of result in fluorescence ratio (665 nm/620 nm) helps to normalize differences due to cell density and reagent dispensing. This assay was successfully optimized to a 1536-well plate format. Select compounds from the primary screen (AID 1461) were chosen for confirmation based on potency, efficacy, SAR, and activity across other assays in PubChem and at NCGC. Other compounds are analogs of active compounds from the primary screen.
NCGC Assay Protocol Summary: A Chinese hamster ovary (CHO) cell line stably expressing the NPS receptor (CHO-NPSR) was obtained from Dr. Heilig lab at NIAAA and maintained in F-12 Kaighn's media (Invitrogen, Carlsbad, CA, 21127) supplemented with 10 % FBS, 100 units/ml penicillin, 100 ug/ml streptomycin and 250 ug/ml geneticin at 37C, 5% CO2 in a humidified atmosphere. Before the assay, aliquots of cells were frozen and stored at -135C. The assay was performed in 1536-well format. Data are reported for both the ratio of the two emission wavelengths, and also for the component 'donor' channel, Em2=620. […] IC50 values were determined from concentration-response data modeled with the standard Hill equation. NPS 1536-well assay protocol: (1) Fresh or frozen CHO-NPSR cells were suspended in F-12 Kaighn's media supplemented with 10 % FBS, 100 units/ml penicillin and 100 ug/ml streptomycin. Cells were plated at 4 ul/well (1200 cells) to white, tissue culture treated 1536-well plates, and then cultured at 37C, 5 % CO2 for 16 to 30 hours. (2) Add 23 nl/well of compound in DMSO solution. The final titration for each compound was between 0.6 nM and 46 uM. (3) Add 1 ul of stimulation reagent (1X HBSS buffer, 5 mM HEPES, 0.1% BSA, 500 uM RO-201724 (Sigma-Aldrich, B8279), 1.5% Alexa 647-labeled anti-cAMP antibody (from Perkin Elmer), 100 nM NPS) (4) Incubation at 37C, 5 % CO2 for 60 min. (5) Add 1 ul/well detection reagent. […]

Chain of Neuropeptide S receptor (Homo sapiens) (Q6W5P4 whole entry, looked up): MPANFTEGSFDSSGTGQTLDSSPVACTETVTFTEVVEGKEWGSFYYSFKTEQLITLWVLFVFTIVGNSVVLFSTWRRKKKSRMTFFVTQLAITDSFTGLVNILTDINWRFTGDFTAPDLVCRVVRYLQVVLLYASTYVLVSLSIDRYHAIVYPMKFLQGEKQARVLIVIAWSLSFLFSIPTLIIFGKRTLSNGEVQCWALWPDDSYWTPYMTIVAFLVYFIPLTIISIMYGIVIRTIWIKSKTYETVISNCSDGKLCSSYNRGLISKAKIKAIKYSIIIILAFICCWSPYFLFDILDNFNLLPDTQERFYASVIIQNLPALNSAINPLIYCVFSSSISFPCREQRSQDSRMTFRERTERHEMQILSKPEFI

| Compound | Potency | activity change, negative = inhibition |
| --- | --- | --- |
| COc1cccc(C2c3c(ncn(-c4cccc(C#N)c4)c3=N)Oc3ccc4ccccc4c32)c1 (centres undefined) | 19.4 µM (active) | – |
| COc1cccc(C2c3c(ncn(-c4ccc(F)cc4)c3=N)Oc3ccc4ccccc4c32)c1 (centres undefined) | 15.4 µM (active) | – |
| COc1ccc(-n2cnc3c(c2=N)C(c2cccc(OC)c2)c2c(ccc4ccccc24)O3)cc1 (centres undefined) | 9.72 µM (active) | – |
| Cn1cc(P(=O)(c2ccccc2)c2ccccc2)c2ccccc21 | – | -17.1% |
| Cc1c(C(O)(c2ccccc2)c2ccccc2)[n+]2ccccc2n1C | – | -2.91% |
| COc1ccc(C2c3c(n(CCCc4ccccc4)cnc3=N)Oc3ccc4ccccc4c32)cc1OC (centres undefined) | 24.4 µM (active) | – |
| OC(c1ccccc1)(c1ccccc1)c1cnc2ccccn12 | – | -18.7% |
| COc1cccc(C2c3c(ncn(-c4ccccc4C(C)(C)C)c3=N)Oc3ccc4ccccc4c32)c1 (centres undefined) | 12.2 µM (active) | – |
| O=C(NCc1ccc(F)cc1)n1c(-c2ccccc2)c(P(=S)(c2ccccc2)c2ccccc2)c2ccccc21 | – | -26.1% |
| COc1cccc(C2c3c(ncn(-c4ccccc4OC)c3=N)Oc3ccc4ccccc4c32)c1 (centres undefined) | 6.14 µM (active) | – |
| Cc1nc2ccccn2c1P(=O)(c1ccccc1)c1ccccc1 | – | -20.8% |
| COc1cccc(C2c3c(ncn(-c4ccncc4)c3=N)Oc3ccc4ccccc4c32)c1 (centres undefined) | 19.4 µM (active) | – |
| COc1cccc(C2c3c(ncn(-c4ccc(C#N)cc4)c3=N)Oc3ccc4ccccc4c32)c1 (centres undefined) | 15.4 µM (active) | – |
| COc1ccc(C2c3c(ncn(CCc4ccccc4)c3=N)Oc3ccc4ccccc4c32)cc1OC (centres undefined) | 24.4 µM (active) | – |
| CCC(C)(CCN1CCOCC1)N(Cc1cc2ccccc2n(C)c1=O)C(=O)C1CCCCC1 (centres undefined) | 0.308 µM (active) | – |
| COc1ccc(C2c3c(ncn(Cc4ccccc4)c3=N)Oc3ccc4ccccc4c32)cc1OC (centres undefined) | 19.4 µM (active) | – |
| COc1cccc(C2c3c(ncn(-c4ccc(-c5ccccc5)cc4)c3=N)Oc3ccc4ccccc4c32)c1 (centres undefined) | – | -18.1% |
| Cc1c(P(=S)(c2ccccc2)c2ccccc2)[n+]2ccccc2n1CC(=O)c1ccccc1 | 4.45 µM (active) | – |
| c1ccc(P(c2ccccc2)c2cnc3ccccn23)cc1 | – | -26.4% |
